This is one part of a sample in which the strongest signals are shown more often than they occur.
Assays:
Test in all cases: glycan array binding signal (z-score within array); higher = stronger binding
Details in all cases: glycan notation: IUPAC condensed, linker removed
[1] = target: Fuc(a1-2)Gal(b1-3)GalNAc(b1-3)Gal
Method in brief: (§1)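 The binding signal is a Z-score computed within each array. Data were drawn from 3228 arrays in the Consortium for Functional Glycomics database, restricted to those with a known protein sequence. Scores were averaged over arrays of the same protein sequence at different concentrations or buffers, and over linkers, and negative values can be taken as non-binding.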

[2] = target: Fuc(a1-2)Gal(b1-3)GalNAc(b1-4)[Neu5Ac(a2-3)]Gal(b1-4)Glc
Method in brief: as §1

[3] = target: Fuc(a1-3)[Gal(b1-4)]GlcNAc6S
Method in brief: as §1

[4] = target: Fuc(a1-3)[Gal3S(b1-4)]Glc6S
Method in brief: as §1

[5] = target: Fuc(a1-3)[Gal3S(b1-4)]GlcNAc6S
Method in brief: as §1

[6] = target: Gal(b1-3)GlcNAc(b1-3)Gal(b1-4)Glc
Method in brief: as §1

[7] = target: Gal(b1-3)[Fuc(a1-4)]GlcNAc(b1-3)Gal(b1-3)[Fuc(a1-4)]GlcNAc
Method in brief: as §1

[8] = target: Gal(b1-3)[GlcNAc(b1-6)]GalNAc
Method in brief: as §1

[9] = target: Gal(b1-4)GlcNAc(b1-3)Gal(b1-4)GlcNAc
Method in brief: as §1

[10] = target: Gal(b1-4)GlcNAc(b1-3)[Gal(b1-4)GlcNAc(b1-6)]GalNAc
Method in brief: as §1

[11] = target: Gal3S(b1-3)[Fuc(a1-4)]GlcNAc
Method in brief: as §1

Gal3S(b1-4)Glc = target: Gal3S(b1-4)Glc
Method in brief: as §1

[12] = target: Gal3S(b1-4)[Fuc(a1-3)]Glc
Method in brief: as §1

Gal3S6S(b1-4)GlcNAc = target: Gal3S6S(b1-4)GlcNAc
Method in brief: as §1

Gal6S(b1-4)GlcNAc = target: Gal6S(b1-4)GlcNAc
Method in brief: as §1

Glc(a1-4)Glc = target: Glc(a1-4)Glc
Method in brief: as §1

GlcNAc(b1-3)Gal(b1-4)Glc = target: GlcNAc(b1-3)Gal(b1-4)Glc
Method in brief: as §1

[13] = target: GlcNAc(b1-3)[GlcNAc(b1-6)]Gal(b1-4)GlcNAc
Method in brief: as §1

[14] = target: GlcNAc(b1-4)Gal(b1-4)GlcNAc
Method in brief: as §1

Kdn(a2-3)Gal(b1-3)GlcNAc = target: Kdn(a2-3)Gal(b1-3)GlcNAc
Method in brief: as §1

[15] = target: Neu5Ac(a2-3)Gal(b1-3)GalNAc(b1-3)Gal(b1-4)GlcNAc
Method in brief: as §1

[16] = target: Neu5Ac(a2-3)Gal(b1-3)GlcNAc
Method in brief: as §1

[17] = target: Neu5Ac(a2-3)Gal(b1-3)[Neu5Ac(a2-3)Gal(b1-4)]GlcNAc
Method in brief: as §1

[18] = target: Neu5Ac(a2-3)Gal(b1-4)GlcNAc(b1-2)Man(a1-3)[Neu5Ac(a2-3)Gal(b1-4)GlcNAc(b1-2)Man(a1-6)]Man(b1-4)GlcNAc(b1-4)GlcNAc
Method in brief: as §1

Neu5Ac(a2-3)GalNAc = target: Neu5Ac(a2-3)GalNAc
Method in brief: as §1

[19] = target: Neu5Ac(a2-3)[GalNAc(b1-4)]Gal(b1-4)Glc
Method in brief: as §1

[20] = target: Neu5Ac(a2-3)[Neu5Ac(a2-6)]GalNAc
Method in brief: as §1

[21] = target: Neu5Ac(a2-6)Gal(b1-4)GlcNAc(b1-2)Man(a1-6)[GlcNAc(b1-2)Man(a1-3)]Man(b1-4)GlcNAc(b1-4)GlcNAc
Method in brief: as §1

[22] = target: Neu5Gc(a2-3)Gal(b1-3)[Fuc(a1-4)]GlcNAc
Method in brief: as §1

Fuc(a1-2)Gal(b1-3)GlcNAc = target: Fuc(a1-2)Gal(b1-3)GlcNAc
Method in brief: as §1

Fuc(a1-2)Gal(b1-4)Glc = target: Fuc(a1-2)Gal(b1-4)Glc
Method in brief: as §1

[23] = target: Fuc(a1-2)Gal(b1-4)GlcNAc(b1-3)Gal(b1-4)GlcNAc
Method in brief: as §1

[24] = target: Fuc(a1-2)Gal6S(b1-4)GlcNAc
Method in brief: as §1

Fuc(b1-3)GlcNAc = target: Fuc(b1-3)GlcNAc
Method in brief: as §1

[25] = target: Gal(a1-3)[Gal(a1-4)]Gal(b1-4)GlcNAc
Method in brief: as §1

[26] = target: Gal(b1-3)GalNAc(b1-4)Gal(b1-4)Glc
Method in brief: as §1

[27] = target: Gal(b1-3)GlcNAc(b1-2)Man(a1-3)[Gal(b1-3)GlcNAc(b1-2)Man(a1-6)]Man(b1-4)GlcNAc(b1-4)GlcNAc
Method in brief: as §1

[28] = target: Gal(b1-4)GalNAc(a1-3)[Fuc(a1-2)]Gal(b1-4)GlcNAc
Method in brief: as §1

[29] = target: Gal(b1-4)GlcNAc(b1-3)Gal(b1-3)GlcNAc
Method in brief: as §1

Gal6S(b1-4)Glc6S = target: Gal6S(b1-4)Glc6S
Method in brief: as §1

GalNAc(a1-3)Gal = target: GalNAc(a1-3)Gal
Method in brief: as §1

GlcA(b1-3)GlcNAc = target: GlcA(b1-3)GlcNAc
Method in brief: as §1

GlcA(b1-6)Gal = target: GlcA(b1-6)Gal
Method in brief: as §1

[30] = target: GlcNAc(b1-2)Gal(b1-3)GalNAc
Method in brief: as §1

GlcNAc(b1-3)Gal = target: GlcNAc(b1-3)Gal
Method in brief: as §1

[31] = target: Man(a1-2)Man(a1-2)Man(a1-3)Man
Method in brief: as §1

[32] = target: Man(a1-3)[Man(a1-6)]Man(a1-6)[Man(a1-2)Man(a1-3)]Man(b1-4)GlcNAc(b1-4)GlcNAc
Method in brief: as §1

[33] = target: Neu5Ac(a2-3)Gal(b1-4)GlcNAc(b1-2)Man(a1-3)[GlcNAc(b1-2)Man(b1-4)GlcNAc(b1-2)Man(a1-6)]Man(b1-4)GlcNAc(b1-4)GlcNAc
Method in brief: as §1

[34] = target: Neu5Ac(a2-3)Gal(b1-4)[Fuc(a1-3)]GlcNAc(b1-3)Gal(b1-4)GlcNAc
Method in brief: as §1

[35] = target: Neu5Ac(a2-3)Gal(b1-4)[Fuc(a1-3)]GlcNAc(b1-3)Gal(b1-4)[Fuc(a1-3)]GlcNAc(b1-3)Gal(b1-4)[Fuc(a1-3)]GlcNAc
Method in brief: as §1

[36] = target: Neu5Gc(a2-3)Gal(b1-4)GlcNAc
Method in brief: as §1

[37] = target: Neu5Gc(a2-6)Gal(b1-4)GlcNAc
Method in brief: as §1

B1: P-Selectin (Mus musculus), Q01102 (protein)
chain: MAGCPKGSWTPRLRSVILGGAQLIWFSALISELVNQKEVAAWTYNYSTKAYSWNNSRVFCRRHFTDLVAIQNKNEIAHLNDVIPFFNSYYWIGIRKINNKWTWVGTNKTLTEEAENWADNEPNNKKNNQDCVEIYIKSNSAPGKWNDEPCFKRKRALCYTASCQDMSCSNQGECIETIGSYTCSCYPGFYGPECEYVKECGKVNIPQHVLMNCSHPLGEFSFNSQCTFSCAEGYELDGPGELQCLASGIWTNNPPKCDAVQCQSLEAPPHGTMACMHPIAAFAYDSSCKFECQPGYRARGSNTLHCTGSGQWSEPLPTCEAIACEPPEIPIHGSMDCVPSTGTFGYNSSCTFLCAEGFVLKGNDAIQCADSGQWTAPAPFCEALQCPEFPVPSKAQVNCSDPFGTLTYQSVCSFSCDEGSLLVGASVIRCLATGHWNGAPPECQAVSCAPMLSPENGSMTCVQPLGNSTYKSTCQFMCDEGFYLSGPERLDCSPSGHWTGTPPTCEAIKCPGIFAPEQGNLDCSHVHGEFGVGSICHFSCNEDFELLGSENVECTVSGRWSAPPPTCKGITSLPAPAVRCPALTTPGQGTMSCQHHLGSFGPNTTCYFGCKTGFTLRGANSLRCRASGQWTAVTPMCRAVKCSELHMDTAVAMNCSNPWGNFSYGSTCTFQCPEGQSLNGSVRATCREDGHWSDAMPTCQAGTLTIQEALTYLGGAVASTTGLAVGGTLLALLRKRLRKKDDGKCPLNPHSHLGTYGVFTNAAYDPTP
In the case of B1, the “glycan array binding signal (z-score)” value [1] is reported as -0.303, the “glycan array binding signal (z-score)” value [2] is reported as -0.426 and the “glycan array binding signal (z-score)” value [3] is reported as 2.1. The “glycan array binding signal (z-score)” value [4] was 3.7, the “glycan array binding signal (z-score)” value [5] was 3.95 and the “glycan array binding signal (z-score)” value [6] was -0.261. The “glycan array binding signal (z-score)” value [7] was 0.199, the “glycan array binding signal (z-score)” value [8] was -0.4 and the “glycan array binding signal (z-score)” value [9] was -0.29. For the same binder, the “glycan array binding signal (z-score)” value [10] was -0.495, the “glycan array binding signal (z-score)” value [11] was 3.6 and the “glycan array binding signal (z-score)” value (Gal3S(b1-4)Glc) was -0.174. The “glycan array binding signal (z-score)” value [12] was 4.89, the “glycan array binding signal (z-score)” value (Gal3S6S(b1-4)GlcNAc) was 1.4 and the “glycan array binding signal (z-score)” value (Gal6S(b1-4)GlcNAc) was -0.055. The “glycan array binding signal (z-score)” value (Glc(a1-4)Glc) was -0.562, the “glycan array binding signal (z-score)” value (GlcNAc(b1-3)Gal(b1-4)Glc) was -0.616 and the “glycan array binding signal (z-score)” value [13] was -0.63. For the same binder, the “glycan array binding signal (z-score)” value [14] was -0.478, the “glycan array binding signal (z-score)” value (Kdn(a2-3)Gal(b1-3)GlcNAc) was -0.37 and the “glycan array binding signal (z-score)” value [15] was -0.354. The “glycan array binding signal (z-score)” value [16] was -0.3, the “glycan array binding signal (z-score)” value [17] was -0.297 and the “glycan array binding signal (z-score)” value [18] was -0.154. The “glycan array binding signal (z-score)” value (Neu5Ac(a2-3)GalNAc) was -0.381, the “glycan array binding signal (z-score)” value [19] was -0.331 and the “glycan array binding signal (z-score)” value [20] was 0.023. For the same binder, the “glycan array binding signal (z-score)” value [21] was -0.311 and the “glycan array binding signal (z-score)” value [22] was 3.75.

B2: SLLPI (Homo sapiens), Q8IXA5 (protein)
chain: MVSALRGAPLIRVHSSPVSSPSVSGPRRLVSCLSSQSSALSQSGGGSTSAAGIEARSRALRRRWCPAGIMLLALVCLLSCLLPSSEAKLYGRCELARVLHDFGLDGYRGYSLADWVCLAYFTSGFNAAALDYEADGSTNNGIFQINSRRWCSNLTPNVPNVCRMYCSDLLNPNLKDTVICAMKITQEPQGLGYWEAWRHHCQGKDLTEWVDGCDF
B2 was tested, and the “glycan array binding signal (z-score)” value [1] was 1.93, the “glycan array binding signal (z-score)” value (Fuc(a1-2)Gal(b1-3)GlcNAc) was -0.188 and the “glycan array binding signal (z-score)” value (Fuc(a1-2)Gal(b1-4)Glc) was 0.145. The “glycan array binding signal (z-score)” value [23] was 0.263, the “glycan array binding signal (z-score)” value [24] was 0.21 and the “glycan array binding signal (z-score)” value (Fuc(b1-3)GlcNAc) was -0.512. The “glycan array binding signal (z-score)” value [25] was 0.947, the “glycan array binding signal (z-score)” value [26] was -0.063 and the “glycan array binding signal (z-score)” value [27] was 0.777. The “glycan array binding signal (z-score)” value [6] was 0.044, the “glycan array binding signal (z-score)” value [28] was -0.332 and the “glycan array binding signal (z-score)” value [29] was -0.37. The “glycan array binding signal (z-score)” value [11] was -0.205, the “glycan array binding signal (z-score)” value (Gal6S(b1-4)Glc6S) was 1.85 and the “glycan array binding signal (z-score)” value (GalNAc(a1-3)Gal) was 1.65. The “glycan array binding signal (z-score)” value (GlcA(b1-3)GlcNAc) was 0.16, the “glycan array binding signal (z-score)” value (GlcA(b1-6)Gal) was -0.073 and the “glycan array binding signal (z-score)” value [30] was -0.634. The “glycan array binding signal (z-score)” value (GlcNAc(b1-3)Gal) was 0.2, the “glycan array binding signal (z-score)” value (GlcNAc(b1-3)Gal(b1-4)Glc) was 0.579 and the “glycan array binding signal (z-score)” value [31] was 3.65. For the same binder, the “glycan array binding signal (z-score)” value [32] was 1.02, the “glycan array binding signal (z-score)” value [33] was 4.44 and the “glycan array binding signal (z-score)” value [34] was 0.654. The “glycan array binding signal (z-score)” value [35] was 0.311, the “glycan array binding signal (z-score)” value [36] was -0.286 and the “glycan array binding signal (z-score)” value [37] was -0.251.

— the supplement of paper PMC8728848
